# From PubChem BioAssay (NCATS)
# Results filed as inconclusive are left out. A call without a number means that no potency is given here. Values without a mark were called inactive. The source made the active and inactive calls. The call rests on the fitted dose curve; in most records, active means well fitted cell-killing curve with a large enough effect; inconclusive means small, poorly fitted or top-dose-only effect, or effect the other way; inactive means flat fitted curve, though single readings scatter.
# Assays:
# Test in all cases: Primary qHTS to identify gynecologic anti-cancer compounds using libraries of approved drugs and bioactive compounds (AID 1345084); further: nearly all actives have a fitted effect of over 55% in size
# Conditions in all cases: Gynecologic cancer cell panel viability, ATPlite luminescence, 48 h; series mostly up to 57.5 µM
# [1] = tested on: C33A
# In short: (§1)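 48 h compound exposure at 37 C, 5% CO2; five-point qHTS. ATPlite luminescence readout of cell ATP.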
# [2] = tested on: CAOV3
# In short: as §1
# [3] = tested on: CASKI
# In short: as §1
# Potency means the concentration at half of the fitted maximal effect.
compound,measurement,setting,value
c1ccc(Nc2nc3c(s2)CCCc2[nH]ncc2-3)nc1,Potency,[1],inactive
same,Potency,[2],inactive
same,Potency,[3],inactive
COC1CC(=O)CCC(C)OC(=O)CC1O (stereo unspecified),Potency,[1],inactive
same,Potency,[2],inactive
same,Potency,[3],inactive
COC1=Cc2c(nc3n(c2=O)C(C)C(=O)NC3(O)C(C)C)OC=C1 (stereo unspecified),Potency,[1],inactive
same,Potency,[2],inactive
same,Potency,[3],inactive
CN(NC(=O)CC(=O)NN(C)C(=S)c1ccccc1)C(=S)c1ccccc1,Potency,[3],inactive
COc1ccccc1CC(C(=O)O)N(C)C(=O)c1ccccc1 (stereo unspecified),Potency,[1],inactive
same,Potency,[3],inactive
CCc1nc(C(N)=O)c(Nc2ccc(N3CCC(N4CCN(C)CC4)CC3)c(OC)c2)nc1NC1CCOCC1,Potency,[3],7080 nM (active)
C[C@@H]1O[C@@H](O[C@H]2[C@H](OC(=O)[C@]34CCC(C)(C)C[C@H]3C3=CCC5[C@@]6(C)C[C@H](O)[C@H](O[C@@H]7O[C@H](CO)[C@@H](O[C@@H]8O[C@H](CO)[C@@H](O)[C@H](O)[C@H]8O)[C@H](O)[C@H]7O)[C@@](C)(CO)C6[C@H](O)C[C@@]5(C)[C@]3(C)C[C@H]4O)OC[C@H](O)[C@@H]2O)[C@H](O)[C@H](O)[C@H]1O[C@@H]1OC[C@@H](O)[C@H](O[C@@H]2OC[C@](O)(CO)[C@H]2O)[C@H]1O (stereo partly specified),"activity change, negative = cytotoxicity",[1],12.9% [at 6.55 µM]
same,"activity change, negative = cytotoxicity",[3],12.9% [at 6.55 µM]
C/C(=C\CCC(C)(O)c1ccc(C)cc1)C(=O)O (stereo unspecified),Potency,[1],inactive
same,Potency,[2],inactive
same,Potency,[3],inactive
COc1cc(N2CCC(N(C)C)CC2)ccc1Nc1ncc(Cl)c(Nc2ccccc2P(C)(C)=O)n1,Potency,[2],3550 nM (active)
same,Potency,[3],7080 nM (active)
Cc1cccc(-c2[nH]c(CNc3ccccc3F)nc2-c2ccc3ncnn3c2)n1,Potency,[1],inactive
same,Potency,[3],inactive
CN(C)C/C=C/C(=O)Nc1ccc(C(=O)Nc2cccc(Nc3ncc(Cl)c(-c4c[nH]c5ccccc45)n3)c2)cc1,Potency,[3],794 nM (active)
O=C1C[C@@H](c2ccc(O)cc2)Oc2cc(O)ccc21,Potency,[1],inactive
same,Potency,[3],inactive
C[C@H]1CC[C@@]2(OC1)O[C@H]1CC3C4CC=C5C[C@H](O)C[C@@H](O[C@@H]6O[C@@H](C)[C@H](O)[C@@H](O)[C@H]6O[C@@H]6O[C@@H](C)[C@H](O)[C@@H](O)[C@H]6O)[C@]5(C)C4CC[C@]3(C)[C@H]1[C@@H]2C (stereo partly specified),Potency,[1],inactive
same,Potency,[2],inactive
same,Potency,[3],inactive
COc1ccc(C)c2sc(NC(=O)c3ccncc3)nc12,Potency,[1],inactive
same,Potency,[3],inactive
CC(C)(O)/C=C1/C(=O)C(C)(C)C(=O)C(C)(C)C1(O)O[C@@H]1O[C@H](COC(=O)c2cc(O)c(O)c(O)c2)[C@@H](O)[C@H](O)[C@H]1O (stereo partly specified),Potency,[1],inactive
same,Potency,[2],inactive
same,Potency,[3],inactive
C[C@H]1[C@H](C)CC[C@]2(C(=O)O[C@@H]3O[C@H](CO)[C@@H](O)[C@H](O)[C@H]3O)CC[C@]3(C(=O)O)C(=CCC4[C@@]5(C)CC[C@H](O[C@@H]6O[C@H](CO)[C@@H](O)[C@H](O)[C@H]6O)C(C)(C)C5CC[C@]43C)[C@H]12 (stereo partly specified),"activity change, negative = cytotoxicity",[1],2.9% [at 11.6 µM]
same,"activity change, negative = cytotoxicity",[2],0.882% [at 11.6 µM]
same,"activity change, negative = cytotoxicity",[3],0.925% [at 11.6 µM]
Nc1c(Br)cc(Br)cc1CNC1CCC(O)CC1 (stereo unspecified),Potency,[2],inactive
CC(C)C1(O[C@@H]2O[C@H](CO)[C@@H](O)[C@H](O)[C@H]2O)CC=C(CO)CC1 (stereo partly specified),Potency,[1],inactive
same,Potency,[3],inactive
O=C(Nc1cccnn1)N1CCC(=Cc2cccc(Oc3ccc(C(F)(F)F)cn3)c2)CC1,Potency,[2],inactive
CCC(CCO[C@@H]1O[C@H](CO[C@H]2OC[C@](O)(CO)[C@H]2O)[C@@H](O)[C@H](O)[C@H]1O)C(C)(C)O (stereo partly specified),Potency,[1],inactive
same,Potency,[3],inactive
CC(C)Nc1cc(-c2c[nH]c(C(=O)N[C@H](CO)c3cccc(Cl)c3)c2)c(Cl)cn1,Potency,[1],inactive
same,Potency,[3],inactive
Cc1nc2c(-c3cnc(N)nc3)nc(N3CCOCC3)nc2n1C(C)C,Potency,[1],1410 nM (active)
same,Potency,[3],1260 nM (active)
C1CCN2CC3C[C@@H](CN4CCCC[C@@H]34)[C@H]2C1,Potency,[1],inactive
same,Potency,[3],inactive
CC(=O)OC[C@@]12[C@@H](OC(C)=O)C[C@@H](C)[C@](C)([C@@H]3C[C@H]4C=CO[C@H]4O3)[C@H]1CCC[C@]21CO1,Potency,[1],inactive
same,Potency,[3],inactive
CCC/C=C/C(=O)O[C@H]1CC(C)(C)CC2[C@]13[C@H](O)O[C@@]21CCC2[C@@]4(C)CC[C@H](O[C@@H]5O[C@H](C(=O)O)[C@@H](O)[C@H](O[C@@H]6O[C@H](CO)[C@H](O)[C@H](O)[C@H]6O[C@@H]6O[C@@H](C)[C@H](O)[C@@H](O)[C@H]6O[C@@H]6OC[C@](O)(CO)[C@H]6O)[C@H]5O[C@@H]5O[C@H](CO)[C@H](O)[C@H](O)[C@H]5O)C(C)(C)C4CC[C@@]2(C)[C@]1(C)C[C@H]3OC(C)=O (stereo partly specified),"activity change, negative = cytotoxicity",[1],-4.15% [at 6.55 µM]
same,"activity change, negative = cytotoxicity",[3],2.37% [at 6.55 µM]
CN1CCC(c2c[nH]c3ccc(NC(=O)c4ccc(F)cc4)cc23)CC1,Potency,[1],inactive
same,Potency,[3],inactive
NS(=O)(=O)OC[C@@H]1C[C@@H](n2ccc3c(N[C@H]4CCc5ccccc54)ncnc32)C[C@@H]1O,Potency,[2],631 nM (active)
same,Potency,[3],inactive
COC(=O)[C@]12C(=O)C(C)=C(O)[C@@]1(C)C(C)=CC1[C@@]34CC[C@@H](OC(C)=O)C(C)(C)C3[C@H](C[C@]12C)OC4=O (stereo partly specified),Potency,[1],inactive
same,Potency,[2],inactive
same,Potency,[3],inactive
O=C(OCC12OC1C=CC(OC(=O)c1ccccc1)C2O)c1ccccc1 (stereo unspecified),Potency,[1],inactive
same,Potency,[3],inactive
O=C(O)CCc1cc2ccoc2cc1O[C@@H]1O[C@H](CO[C@@H]2OC[C@](O)(CO)[C@H]2O)[C@@H](O)[C@H](O)[C@H]1O,Potency,[1],inactive
same,Potency,[3],inactive
CC1=CC(=O)C[C@H]2[C@@H]1CC[C@@H](C)[C@]21CO[C@H](c2ccoc2)C1=O,Potency,[1],inactive
same,Potency,[3],inactive
CC(C)[C@@H](C)/C=C/[C@@H](C)[C@H]1CC[C@H]2C3=CC=C4C[C@@H](O)CC[C@]4(C)[C@H]3CC[C@]12C,Potency,[1],inactive
same,Potency,[3],inactive
CC(C)C(=O)c1cn(CC(=O)COc2ccc(Oc3ccccc3)cc2)c2ccc(C(=O)O)cc12,Potency,[1],inactive
same,Potency,[3],inactive
CC(=O)O[C@@H]1[C@H](O[C@@H]2OC[C@](O)(CO)[C@H]2O)[C@@H](O[C@@H]2O[C@@H](C)[C@H](O)[C@@H](O)[C@H]2O)[C@H](OC(=O)[C@]23CCC(C)(C)C[C@H]2C2=CCC4[C@@]5(C)C[C@H](O)[C@H](O[C@@H]6O[C@H](C(=O)O)[C@@H](O)[C@H](O)[C@H]6O)[C@@](C)(C(=O)O)C5CC[C@@]4(C)[C@]2(C)CC3)O[C@@H]1C (stereo partly specified),"activity change, negative = cytotoxicity",[1],-3.02% [at 11.6 µM]
same,"activity change, negative = cytotoxicity",[3],0.959% [at 11.6 µM]
